Our source for the growth values is PubChem BioAssay (NCI).

The panel holds about 83,000 compounds, 20% with a hit somewhere; the sample as a whole holds those more often.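 Assay: single dose, 48 h. Readout: percent growth (0 = no net growth; negative = cell death). Active: <10.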 Unmarked numbers belong to inactive results. The source made the active and inactive calls.

Test systems include RPMI-8226 leukemia; OVCAR-8 ovarian; OVCAR-5 ovarian; OVCAR-4 ovarian; SK-OV-3 ovarian; IGROV1 ovarian; OVCAR-3 ovarian; HS 578T breast; NCI/ADR-RES ovarian; T-47D breast.
Test in all cases: NCI-60 one-dose screen, 48 h (100 = growth as untreated, 0 = no growth, -100 = all killed)
What all share (settings): 10 µM unless noted

In the case of `COc1ccc(Cn2cc(Cn3cc(C=C4C(=O)NC(=O)NC4=O)c4ccccc43)nn2)cc1`, the growth with RPMI-8226 leukemia is 83.8%; in the assay with OVCAR-8 ovarian, 87.6%; with OVCAR-5 ovarian, 71.7%; in the assay with OVCAR-4 ovarian, 82.4%; in the assay on SK-OV-3 ovarian it was 75.3%; in the assay on IGROV1 ovarian, 94.3%. The growth in the assay with OVCAR-3 ovarian is 88.9%; in the assay with HS 578T breast it was 82.6%; with NCI/ADR-RES ovarian, 84.1%; in the assay on T-47D breast, 64.3%.

`CCN(CC)CCNC(=O)C(Cl)=C1C(Cl)=C(Cl)C(Cl)=C1Cl`: the growth in the assay with RPMI-8226 leukemia is 30.6%; in the assay with OVCAR-8 ovarian, 15.8%; in the assay with OVCAR-5 ovarian, 120%; in the assay with OVCAR-4 ovarian, 41.9%; in the assay with SK-OV-3 ovarian, 58.7%; with IGROV1 ovarian, 59.1%. Further, the growth with OVCAR-3 ovarian is 40.1%; in the assay with HS 578T breast, 82.2%; in the assay on NCI/ADR-RES ovarian it was 44.7%; in the assay with T-47D breast it was 56.6%.

For the compound `Nc1n[nH]c2ccc([C@@H]3Nc4ccc5[nH]ncc5c4[C@H]4[C@H]5CCC(C5)[C@H]43)cc12`, the growth in the assay on RPMI-8226 leukemia was 17.4%; in the assay on OVCAR-8 ovarian, 24.3%; in the assay on OVCAR-5 ovarian it was 34.9%; in the assay on OVCAR-4 ovarian, 47.6%; in the assay on SK-OV-3 ovarian, 50.6%; with IGROV1 ovarian it was 24.2%. The growth is -10.1% (active) in the assay on OVCAR-3 ovarian, 5.8% (active) in the assay with HS 578T breast, 5.44% (active) in the assay on NCI/ADR-RES ovarian and 73.6% in the assay on T-47D breast.

As for `COc1ccc(-c2nc(N3CCN(C(=O)C4CCCCC4)CC3)c3c4c(sc3n2)CCCC4)cc1`, the growth in the assay on RPMI-8226 leukemia is 2.49% (active); in the assay with OVCAR-8 ovarian it was -44.7% (active); with OVCAR-5 ovarian, 35.6%; with OVCAR-4 ovarian, -85.4% (active); with SK-OV-3 ovarian it was 81%; with IGROV1 ovarian it was 33.7%. Also, the growth with OVCAR-3 ovarian is -38.3% (active); in the assay on HS 578T breast, 12.8%; in the assay on NCI/ADR-RES ovarian, 84.2%; in the assay with T-47D breast it was 3.68% (active).

On to `COc1cc(C(C)n2cc(-c3ccccc3)nn2)ccc1OC1CCCC1` (stereo not given), for which the growth was 36.1% with RPMI-8226 leukemia; 65.6% in the assay with OVCAR-8 ovarian; 93.1% in the assay on OVCAR-5 ovarian; 54.9% in the assay on OVCAR-4 ovarian; 75.8% in the assay on SK-OV-3 ovarian; 70.9% in the assay with IGROV1 ovarian. Besides, the growth in the assay on OVCAR-3 ovarian is 61.5%; with HS 578T breast, 94%; in the assay with NCI/ADR-RES ovarian it was 45%; in the assay on T-47D breast it was 51.5%.

For `O=C(c1ccccc1)N(CCc1ccc(Cl)cc1)C(=S)N(C(=O)c1ccccc1)c1ccccc1`, the growth is -27% (active) in the assay with RPMI-8226 leukemia; 106% with OVCAR-8 ovarian; 106% in the assay on OVCAR-5 ovarian; 96.6% in the assay with OVCAR-4 ovarian; 120% in the assay with SK-OV-3 ovarian; 116% with IGROV1 ovarian. In addition, the growth in the assay on OVCAR-3 ovarian is 104%; in the assay on HS 578T breast it was 108%; with NCI/ADR-RES ovarian, 109%; with T-47D breast, 61.7%.

For the compound `CN1CCN(Cc2ccc(C(=O)Nc3cncc(C#Cc4cnc5cccnn45)c3)cc2C(F)(F)F)CC1`, the growth is 29% in the assay on RPMI-8226 leukemia; 78.7% in the assay with OVCAR-8 ovarian; 47.2% in the assay on OVCAR-5 ovarian; 41.8% with OVCAR-4 ovarian; 78.9% in the assay on SK-OV-3 ovarian; 31.5% with IGROV1 ovarian. The growth was 63.3% in the assay on OVCAR-3 ovarian, 54.8% with HS 578T breast, 91.6% with NCI/ADR-RES ovarian and 81.2% with T-47D breast.

For the compound `COc1ccc(C2Nc3nc(OC)n(C)c(=O)c3N=C3c4ccccc4C(=O)C32)cc1` (stereo not given), the growth with RPMI-8226 leukemia is 92.1%; with OVCAR-8 ovarian it was 103%; in the assay with OVCAR-5 ovarian it was 103%; in the assay on OVCAR-4 ovarian it was 88.5%; with SK-OV-3 ovarian, 109%; in the assay on IGROV1 ovarian, 140%. For the same compound, the growth with OVCAR-3 ovarian was 94.6%; with HS 578T breast, 100%; in the assay with NCI/ADR-RES ovarian, 97.6%; with T-47D breast it was 101%.

As to `O=C(Nc1ccc(-c2nc3cc4ccccc4cc3[nH]2)cc1)c1cccc(Br)c1`, the growth with RPMI-8226 leukemia is 23%; in the assay on OVCAR-8 ovarian it was 7.87% (active); with OVCAR-5 ovarian, 73.7%; with OVCAR-4 ovarian, 63.7%; in the assay on SK-OV-3 ovarian, 43.8%; in the assay on IGROV1 ovarian, 33.2%. The growth was 25.9% in the assay with OVCAR-3 ovarian, 83.5% in the assay on HS 578T breast, 39.2% in the assay with NCI/ADR-RES ovarian and 54% with T-47D breast.

Consider `O=c1oc2ccc(Cl)cc2c(=O)n1-c1ccc(F)cc1F`, for which the growth in the assay on RPMI-8226 leukemia is -1.02% (active); with OVCAR-8 ovarian, 11.4%; in the assay with OVCAR-5 ovarian, 16.6%; in the assay with OVCAR-4 ovarian it was 18.5%; in the assay with SK-OV-3 ovarian, -7.81% (active); in the assay on IGROV1 ovarian, 16.2%. In addition, the growth is 6.16% (active) with OVCAR-3 ovarian, 8.54% (active) with HS 578T breast, 7.29% (active) with NCI/ADR-RES ovarian and -10.7% (active) in the assay on T-47D breast.

As for `CCOC(=O)c1cc2c(n1Cc1ccccc1)-c1oncc1CCC2`, the growth in the assay on RPMI-8226 leukemia was 64.4%; in the assay with OVCAR-8 ovarian, 80.9%; with OVCAR-5 ovarian, 101%; with OVCAR-4 ovarian, 72.9%; in the assay with SK-OV-3 ovarian, 87.1%; in the assay with IGROV1 ovarian, 58%. Further, the growth was 76.6% with OVCAR-3 ovarian, 76.5% in the assay with HS 578T breast, 52.3% in the assay with NCI/ADR-RES ovarian and 80.7% with T-47D breast.

`CN(C)CCNc1cc(-c2ccccc2)nc2ccccc12`: the growth with RPMI-8226 leukemia was -8.18% (active); in the assay on OVCAR-8 ovarian it was -34.4% (active); in the assay on OVCAR-5 ovarian, -39.7% (active); with OVCAR-4 ovarian, -25% (active); with SK-OV-3 ovarian, 36.4%; in the assay with IGROV1 ovarian, -64% (active). For the same compound, the growth with OVCAR-3 ovarian is -92.5% (active); in the assay on HS 578T breast it was 11.1%; in the assay on NCI/ADR-RES ovarian, -1.85% (active); with T-47D breast, -5.18% (active).

As for `COc1ccc(N2C(=O)CC(c3cc(OC)c(OC)c(OC)c3)C3C2=NC(=O)N3C)cc1` (stereo not given), the growth with RPMI-8226 leukemia was 119%; in the assay on OVCAR-8 ovarian, 102%; in the assay with OVCAR-5 ovarian, 102%; in the assay with OVCAR-4 ovarian, 105%; in the assay on SK-OV-3 ovarian, 108%; with IGROV1 ovarian it was 109%. The growth was 108% with OVCAR-3 ovarian, 97.1% in the assay on HS 578T breast, 109% with NCI/ADR-RES ovarian and 95.7% in the assay with T-47D breast.

On to `COc1cc(OC)cc(N2C(=O)N(Cc3ccc(C(C)(C)C)cc3)c3ccccc3S2(=O)=O)c1`, for which the growth was 34.6% with RPMI-8226 leukemia; 96% in the assay with OVCAR-8 ovarian; 86.2% in the assay on OVCAR-5 ovarian; 81.8% in the assay with OVCAR-4 ovarian; 93.4% with SK-OV-3 ovarian; 86.4% in the assay with IGROV1 ovarian. For the same compound, the growth in the assay with OVCAR-3 ovarian is 92.2%; in the assay with HS 578T breast it was 90.9%; with NCI/ADR-RES ovarian, 73.2%; in the assay with T-47D breast it was 81.1%.
